Vaccinia Venus: qHTS for Stage-Specific Inhibitors of Vaccinia Orthopoxvirus: Venus Reporter Primary qHTS; Potency, µM (top dose mostly 36.5 µM), most hits filed as inhibitors; Vaccinia virus Venus reporter expression, fluorescence; 330,000 compounds, 0.46% hits; calls by dose curve; tested in A549 cells; also: nearly all actives have a fitted effect of over 30% in size
MARV entry inh: qHTS for inhibitors of binding or entry into cells for Marburg Virus; Potency, µM (top dose mostly 37.8 µM), usual class: inhibitors; 300,000 compounds, 1.8% hits; Marburg virus pseudotyped entry inhibition, cell reporter; calls by dose curve; tested in HEK293 cells
LASV entry inh: qHTS for Inhibitors of binding or entry into cells for Lassa Virus; Lassa virus pseudotype entry inhibition, cell reporter; Potency, µM (doses to about 37.9 µM), actives largely listed as inhibitors; 300,000 compounds, 1.2% hits; calls by dose curve; tested in HEK293 cells; also: nearly all actives have a fitted effect of over 50% in size
VACV mCherry inh: qHTS for Stage-Specific Inhibitors of Vaccinia Orthopoxvirus: mCherry Reporter Primary qHTS; Potency, µM (top dose mostly 36.5 µM), most hits filed as inhibitors; 310,000 compounds, 0.63% hits; Vaccinia virus mCherry reporter infection, fluorescence; calls by dose curve; tested in A549 cells; also: nearly all actives have a fitted effect of over 35% in size
HCV inh: qHTS Assay for Inhibitors of Hepatitis C Virus (HCV); Huh7.5.1 HCVcc-Cre infection, luciferase reporter, 44 h; Potency, µM (series often up to 41.8 µM), actives largely listed as inhibitors; 340,000 compounds, 3.4% hits; active = well fitted inhibition curve with a large enough effect; inconclusive = small, poorly fitted or top-dose-only effect, or another doubt; inactive = no such curve, though single readings can be large or run the other way
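Infectious HCV cell culture screen: compound-treated cells (1,000/well, pre-plated 4 h) are infected with HCVcc-Cre at roughly 0.5 moi and grown 44 h. Infection is quantified by luciferase signal after 15 min substrate incubation at room temperature.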
Large screens that a line does not name were inactive. Only some compounds are listed: those with a hit (about 4.6% of all), similar ones and a draw of the others.

O=C(OCCN1C(=O)c2cccc3c(N4CCOCC4)ccc(c23)C1=O)c1ccc(Cl)cc1Cl	MARV entry inh inconclusive, LASV entry inh inconclusive, VACV mCherry inh inconclusive, HCV inh inconclusive
CCCn1c(N)c(C(=O)CSc2nc(C)cs2)c(=O)n(C)c1=O	Vaccinia Venus inconclusive, MARV entry inh 10µM, HCV inh inconclusive
Cc1ccc(-c2nc(CCNC(=O)c3ccco3)cs2)cc1	MARV entry inh inconclusive, HCV inh 10µM
Cc1ncc(CO)c(/C=N/NC(=O)c2ccc(O)cc2)c1O	none
O=C(C[n+]1c(Cl)cc(Cl)c2ccccc21)c1ccccc1	none (no result: MARV entry inh, LASV entry inh, HCV inh)
O=C(/C=C/c1ccco1)Nc1ccc(Oc2ccc(Cl)cc2)cc1	Vaccinia Venus inconclusive, MARV entry inh inconclusive, LASV entry inh inconclusive, VACV mCherry inh inconclusive, HCV inh 8.9µM
Cc1ccc(-n2ncc(C#N)c2/N=C/N2CCCCCC2)cc1	LASV entry inh inconclusive, HCV inh 10µM
O=C(NCCc1ccc([N+](=O)[O-])cc1)c1ccccc1	none (no result: Vaccinia Venus, MARV entry inh, LASV entry inh, VACV mCherry inh)
C[C@@H]1C[C@H]2[C@@H]3CCC4=CC(=O)C=C[C@]4(C)[C@@]3(F)C(O)C[C@]2(C)[C@@]1(O)C(=O)CO (stereo partly drawn)	none (no result: MARV entry inh, LASV entry inh, HCV inh)
COCc1ccc(C(=O)NC2CCCc3c2cnn3-c2cc(C)cc(C)c2)s1 (stereo not drawn)	HCV inh 13µM (no result: MARV entry inh, LASV entry inh)
O=[N+]([O-])c1ccccc1/C=C/c1ccnc2ccccc12	none (no result: MARV entry inh, LASV entry inh, HCV inh)
CCOC(=O)c1ccc(NC(=O)/C(C#N)=C/c2ccc(OC)cc2)cc1	none (no result: MARV entry inh, HCV inh)
Cc1ccc(S(=O)(=O)N(CC(=O)Nc2cccc(N(C)S(C)(=O)=O)c2)c2ccc(Cl)c(Cl)c2)cc1	MARV entry inh 16µM, LASV entry inh inconclusive, HCV inh inconclusive
CC1CCCN(c2ccc(C(=O)NCc3cccs3)cn2)C1 (stereo not drawn)	LASV entry inh 10µM, HCV inh inconclusive
CCNc1nc(SCCOc2ccc(C)cc2)nc(N(C)C)n1	MARV entry inh inconclusive, HCV inh 11µM (no result: Vaccinia Venus, VACV mCherry inh)
Cc1cccc(NC(=O)COc2ccccc2C(=O)Nc2ccccc2)c1	none (no result: MARV entry inh, LASV entry inh, HCV inh)
O=C(c1ccc(S(=O)(=O)NCC2CCCO2)cc1)N1CCN(c2cccc(Cl)c2)CC1 (stereo not drawn)	HCV inh 11µM (no result: Vaccinia Venus, MARV entry inh, LASV entry inh, VACV mCherry inh)
COc1ccc(C(=O)NCCn2cc(SCc3cc(C)ccc3C)c3ccccc32)cc1	MARV entry inh inconclusive, LASV entry inh inconclusive (no result: HCV inh)
CS(=O)(=O)Nc1ccc(C2=NN(S(=O)(=O)c3ccc(F)cc3)C(c3ccco3)C2)cc1 (stereo not drawn)	none (no result: Vaccinia Venus, MARV entry inh, LASV entry inh, VACV mCherry inh)
COc1ccc(OCC(O)CN(C2CCCCC2)C2CCCCC2)cc1 (stereo not drawn)	MARV entry inh inconclusive, LASV entry inh 15µM
Cc1ccc(/C=N/Nc2nncn2N)cc1	Vaccinia Venus 10µM, MARV entry inh inconclusive, LASV entry inh inconclusive, VACV mCherry inh 10µM
O=C(Nc1cccc(NC(=O)c2ccccc2Cl)c1)c1ccc([N+](=O)[O-])o1	Vaccinia Venus inconclusive, MARV entry inh inconclusive, LASV entry inh inconclusive, VACV mCherry inh 7.94µM, HCV inh 10µM
O=C1NN(c2ccccc2)C(=O)/C1=C\c1cccn1-c1ccc(Cl)c([N+](=O)[O-])c1	MARV entry inh 11µM, LASV entry inh inconclusive
O[Si](CCCN1CCCCC1)(c1ccc(F)cc1)C1CCCCC1 (stereo not drawn)	MARV entry inh 2.8µM, LASV entry inh 5.2µM, HCV inh inconclusive
Nc1ccc2c(c1)C=C/C2=C\c1ccccc1	none (no result: MARV entry inh, LASV entry inh, HCV inh)
CCOC(=O)c1sc2ncn(CC(=O)Nc3ccc(OCC)cc3)c(=O)c2c1C	LASV entry inh inconclusive (no result: HCV inh)
CCc1cccc(C)c1NC(=O)c1cc(S(=O)(=O)N2CCOCC2)cn1C	none (no result: MARV entry inh, HCV inh)
Cc1ccc(NC2=C(N3CCCCC3)C(=O)c3ccccc3C2=O)cc1	MARV entry inh inconclusive, LASV entry inh inconclusive
Cn1c(=O)n(C)c2cc([N+](=O)[O-])c(N3CCN(C(=O)c4ccccc4Br)CC3)cc21	MARV entry inh inconclusive, LASV entry inh inconclusive, HCV inh 12.6µM
Fc1ccccc1CSc1ncnc2c1ncn2C1CCCO1 (stereo not drawn)	MARV entry inh 0.89µM, LASV entry inh inconclusive, VACV mCherry inh inconclusive
COc1ccc(CN2CCC3(CC2)c2ccccc2[C@@H](NC(=O)c2ccco2)[C@@H]3OC)c(O)c1	none (no result: MARV entry inh, LASV entry inh, HCV inh)

Screening data (PubChem BioAssay)
